In PubChem BioAssay AID1851 (National Center for Advancing Translational Sciences (NCATS), 2009):
Among all 16,000 compounds or so, about 5,700 (36%) were called active. Not shown: some 24% with an inconclusive outcome. Calls come from the whole dose curve; as a rule, active = well fitted curve in the direction sought with a large enough effect; inconclusive = small, poorly fitted or top-dose-only effect, or effect the other way; inactive = no such curve, though single readings can be large or run the other way. The list shows a part of the results.

Target: Cytochrome P450 1A2 (Homo sapiens) (UniProt P05177)
Experiment: Cytochrome panel assay with activity outcomes
Details: recombinant CYP, pro-luciferin dealkylation, luminescence, p450-cyp1a2; series mostly up to 57.1 µM
% is set by controls: 0 for no effect and ±100 for the full control effect.

Chain of Cytochrome P450 1A2 (Homo sapiens) (P05177 whole entry, looked up): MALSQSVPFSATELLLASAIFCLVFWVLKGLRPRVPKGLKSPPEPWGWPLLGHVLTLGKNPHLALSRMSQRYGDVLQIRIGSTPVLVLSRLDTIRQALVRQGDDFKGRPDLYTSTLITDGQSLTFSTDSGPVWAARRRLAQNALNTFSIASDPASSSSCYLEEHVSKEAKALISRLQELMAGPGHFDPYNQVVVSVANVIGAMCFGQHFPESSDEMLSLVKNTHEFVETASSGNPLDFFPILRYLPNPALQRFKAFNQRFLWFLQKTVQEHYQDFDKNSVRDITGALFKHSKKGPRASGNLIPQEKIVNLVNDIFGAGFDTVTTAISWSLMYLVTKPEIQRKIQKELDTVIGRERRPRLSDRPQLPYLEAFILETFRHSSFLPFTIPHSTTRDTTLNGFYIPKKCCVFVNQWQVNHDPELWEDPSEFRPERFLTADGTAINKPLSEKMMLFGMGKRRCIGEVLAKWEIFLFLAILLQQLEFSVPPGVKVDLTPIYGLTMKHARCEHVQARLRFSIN

AC50, active:
CC(=O)N=c1sccn1CC(=O)c1ccc([N+](=O)[O-])cc1 22.4 µM
CCOC(=O)c1c2c(n3ccccc13)C(=O)c1ccccc1C2=O 0.1 µM
COc1ccc(C(=O)Nc2cc(Cl)ccc2OC(=O)c2ccc(OC)cc2)cc1 10 µM
COC(=O)CNC(=O)/C=C/c1ccc(OC)cc1 12.6 µM
COc1ccccc1CNc1ccnc(-c2ccccc2C(F)(F)F)n1 10 µM
c1ccc(-c2ccc(N3CC4(CCNCC4)C3)cc2)cc1 15.8 µM
N#Cc1c(Cl)cccc1-n1ccnc1 1 µM
Cc1ccc2c(c1)C1(SCCS1)C(=O)N2 0.891 µM
C=CCc1cc(C=O)cc(OC)c1OCc1ccc(Cl)cc1 1.12 µM
Cc1nc(NC(N)=S)sc1C(=O)Nc1ccccc1 8.91 µM
N#Cc1cccc(-c2ccc3ncnc(NCc4cccs4)c3c2)c1 0.1 µM
CCc1c(C)nc2ncnn2c1NCCc1ccc(OC)cc1 15.8 µM
C[C@H](N[C@@H](C)COc1ccccc1)[C@H](O)c1ccc(O)cc1 5.01 µM
CC(C)CO[C@H](c1ccc2c(c1)OCO2)[C@H](C)Br 0.631 µM
CC(=O)C1=C(O)C=C(c2ccco2)CC1c1ccco1 (centres undefined) 5.01 µM
Cc1nn2c3c(cnc2c1-c1ccccc1)C(=O)CC(c1ccccc1)C3 (centres undefined) 3.16 µM
CN(Cc1ccco1)c1nc(-c2cccnc2)nc2ccccc12 0.316 µM
O=C(Cn1nc(C(F)F)cc1C(F)F)N/N=C/c1ccc2c(c1)OCO2 0.891 µM
COc1ccc(-c2nnc3n2N=C(C)CS3)cc1 1.41 µM
COCCn1c(=O)c(CCc2ccccc2)nc2cncnc21 10 µM
Brc1ccccc1OCCOCCOc1cccc2cccnc12 2.24 µM
COc1ccc(/C=N/NC(=S)NC2CCS(=O)(=O)C2)cc1OC (centres undefined) 6.31 µM
CCOC(=O)C1C(=O)C=C(/C=C/c2ccccc2)CC1c1ccc(Cl)cc1 (centres undefined) 5.01 µM
CCOc1ccc(C(F)(F)F)cc1NC(=O)c1ccc(OC)c([N+](=O)[O-])c1 3.55 µM
CCN(Cc1ccccc1)Cc1cccc([N+](=O)[O-])c1 5.01 µM
CCC(=O)N(Cc1ccco1)c1nc(-c2ccccc2)cs1 1.26 µM
CCOC(=O)NCc1ccc2c(c1)cc(C)n2C 2 µM
CCOC(=O)CSc1nnc(CSc2nc3sc4c(c3c(=O)[nH]2)CCCC4)n1-c1ccccc1 14.1 µM
COc1ccc(/C=N/n2c(C)nnc2C)c(OC)c1 14.1 µM
CNc1oc(-c2ccc(Cl)cc2)nc1C#N 1.78 µM
Cn1cc(-c2nc3cncnc3n(CCN)c2=O)c2ccccc21 6.31 µM
Nc1ccc(N(c2ccccc2)c2ccc(N)cc2)cc1 17.8 µM
C#CCSc1n[nH]c(-c2ccco2)n1 2 µM
COc1ccc2[nH]cc(CCNc3ccnc(-c4c(C)noc4C)n3)c2c1 2 µM
CCCCOC(=O)NS(=O)(=O)c1sc(CC(C)C)cc1-c1ccc(Cn2c(CC)nc3c(C)cc(C)nc32)cc1 31.6 µM
Cn1c(SCC(=O)N/N=C/C=C\c2ccco2)nc2ccccc21 2 µM
O=C(COc1ccc(Cl)cc1)NCCC1=CCCCC1 11.2 µM
N=C1CCC[C@@H]1C(=S)SCCC(N)=O 3.16 µM
O=C(Nc1cc(-c2nc3ccccc3s2)ccc1Cl)c1ccc2c(c1)OCO2 1.41 µM
COCCNc1ncnc2ccc(-c3ccccc3OC)cc12 2 µM

AC50, inactive:
Cc1cccc(C(=O)NC(=S)N2CCN(C)CC2)c1
CCOc1cc(C)ccc1OCc1nnc(SCC(=O)c2cccc([N+](=O)[O-])c2)n1CC
CC(=O)c1c(O)cc(=O)n(-c2ccccc2)c1-c1ccc(C)cc1
Cc1cc(C)c(NC(=O)NC(=O)c2ccc(F)cc2)c(C)n1
COC(=O)c1cc(C#N)c(NCc2ccc(Cl)cc2Cl)nc1C
NC(=O)NC(=O)CSc1nnc(-c2ccco2)n1Cc1ccccc1
CCc1nnc(NC(=O)CCC(=O)N2CCN(c3ccccn3)CC2)s1
Cc1cccc(C)c1NC(=O)CCN1C(=O)C2C3CCC(C3)C2C1=O (centres undefined)
CCOC(=O)C1CCN(C(=O)C2CCN(S(=O)(=O)N3CCCC3)CC2)CC1
Nc1ncnc2c1ncn2[C@@H]1O[C@@H](C(=O)NC2CC2)[C@H](O)[C@@H]1O
CC[C@@]12CCCN3CCc4c(n(c5ccccc45)[C@](O)(C(=O)OC)C1)[C@H]32
CCOc1ccc(-n2cc(C(=O)NCc3ccco3)c3cc(OC)c(OC)cc3c2=O)cc1
CC(C)OC(=O)c1cccc(C(=O)Oc2ccc(Br)cc2)n1
O=C1C2C3C=CC(C3)C2C(=O)N1c1ncn[nH]1 (centres undefined)
COC(=O)N1CCC[C@@]2(CCN(C(=O)Nc3ccc(OC)cc3)C2)C1
COc1cccc(C(CC(=O)Nc2cccc3ccccc23)NC(=O)c2ccccc2)c1 (centres undefined)
NS(=O)(=O)c1cc2c(cc1Cl)N[C@@H](C(Cl)Cl)NS2(=O)=O
Cc1nc(C(=O)Nc2ccc(Cl)cc2Cl)nn1-c1cc(OC(C)C)c(Cl)cc1Cl
Cc1ccc(C(=O)C(OC(=O)CNS(=O)(=O)c2ccccc2)c2ccccc2)cc1 (centres undefined)
Cc1cc(NC(=O)CCCC(=O)OCC(F)(F)C(F)F)cc(C)c1C(=O)O
Cc1cc(C2C(C#N)=C(N)OC3=C2C(=O)CC(C)(C)C3)c(C)s1 (centres undefined)
O=C(c1cc(C(F)(F)F)cc(C(F)(F)F)c1)N1CCC2(CCN(Cc3ccccc3)CC2)CC1
COCC(=O)N1CCN(c2ccc([N+](=O)[O-])cc2)CC1
OC[C@@H]1O[C@@H](n2cnc3cncnc32)[C@@H](O)[C@H]1O
COc1ccc(/C(O)=C2\C(=O)C(=O)N(c3cc(C)on3)C2c2ccc(OC)c(OC)c2)cc1OC (centres undefined)
CC(C)CN1CCCC2(CCN(S(=O)(=O)c3ccccc3)CC2)C1
Cc1ccc(C2/C(=C(/O)c3ccccc3)C(=O)C(=O)N2CCN2CCOCC2)o1 (centres undefined)
CCn1c(Cc2ccccc2)nnc1SCC(=O)NC(C)(C)C
CC(=O)Nc1cccc(N2C(=O)CCC2=O)c1
COCC(=O)N1CCC2(CC1)CCN(c1ncccn1)CC2
COc1ccc(C(=O)N2CCC3(CCN(Cc4cc(C(F)(F)F)cc(C(F)(F)F)c4)CC3)CC2)cc1
CCOC(=O)COc1c(OC)cc(Cl)cc1C1Nc2ccccc2C(=O)N1c1cccc(C)c1 (centres undefined)
COc1ccc(C(=O)CN2C(=O)NC(C)(c3ccccc3)C2=O)cc1OC (centres undefined)
COc1ccc(NC(=O)CSC2=NC(=O)CC(C)=N2)cc1
CCCCCCCCCCCCCC(=O)O[C@H](CC(=O)O)C[N+](C)(C)C
CCCCN1C(=O)NC(NC(=O)c2ccco2)(C(F)(F)F)C1=O (centres undefined)
N[C@H](CCCC(=O)O)C(=O)O
CC(C)NC[C@@H](O)COc1ccc(COCCOC(C)C)cc1
Cc1ccc(/C=C/C(=O)NC(=S)Nc2ccccc2C(=O)NC2CCCCC2)cc1
CC(=O)O[C@]1(C(C)=O)CC[C@@H]2[C@@H]3C=C(Cl)C4=CC(=O)[C@H]5C[C@@H]5[C@]4(C)[C@H]3CC[C@]21C
Cc1ccc(C)c(S(=O)(=O)NCc2ccc(C(=O)N3CCC(Cc4ccccc4)CC3)cc2)c1
CC(C)(C)c1onc(OCP(=O)(O)O)c1C[C@@H](N)C(=O)O
COc1ccc(CCn2c3c(c(=O)[nH]c2=O)C(NC(=O)c2cccs2)(C(F)(F)F)C(=O)N3)cc1OC (centres undefined)
CS(=O)(=O)N(CC(=O)Nc1cccc(F)c1)c1cccc([N+](=O)[O-])c1
CCN1CCN(CCC(=O)Nc2cccc(OC)c2)CC1
Cc1ccccc1NC(=O)CN1CCC(n2nnc3ccccc32)CC1
CC(C)(C)C1CCC(OCC(O)CN2CCN(c3ccccc3)CC2)CC1 (centres undefined)
Cc1ccc(S(=O)(=O)NCC(=O)N(CC(=O)NCc2ccco2)Cc2cccs2)cc1

activity, negative = inhibition, inactive:
CCN1CCN(C(=O)N[C@H](C(=O)N[C@@H]2C(=O)N3C(C(=O)O)=C(CSc4nnnn4C)CS[C@@H]23)c2ccc(O)cc2)C(=O)C1=O -9.57% [at 25.6 µM]
Cn1c(=O)c2c(nc(Cc3ccccc3)n2CC(=O)O)n(C)c1=O -13.2% [at 2.29 µM]
O=c1[nH]c(=O)n([C@@H]2C[C@H](O)[C@H](CO)O2)cc1C(F)(F)F -3.57% [at 25.6 µM]
Nc1c(OCC(=O)O)ccc2cc(S(=O)(=O)O)ccc12 -5.41% [at 11.4 µM]
CCOC(=O)CCN1C(=O)[C@H]2[C@H]3[C@H](O)[C@H](O)C/C(=N/OCC(C)C)[C@H]3CC[C@@H]2C1=O -11.8% [at 11.4 µM]
CC(=NC1CCCCC1)c1ccccc1O -14.9% [at 11.4 µM]
Cn1ccnc1C[C@@](C)(O)c1ccccc1 -14.2% [at 11.4 µM]
C=CC[C@@H]1C=C[C@H](O/N=C2\c3cc(OC)ccc3O[C@H](c3cccc(OC)c3)[C@H]2O)[C@H](CO)O1 -7.04% [at 11.4 µM]
O=C(O)c1cccc(C(=O)O)c1S(=O)Cc1ccccc1 (centres undefined) -2.43% [at 11.4 µM]
CCN1C(=O)N[C@@H](c2ccccc2)C1=O -16.1% [at 25.6 µM]
Cc1cc(C2(c3cc(C)c(O)c(C(=O)O)c3)OS(=O)(=O)c3ccccc32)cc(C(=O)O)c1O -9.3% [at 11.4 µM]
